Among the data in PubChem BioAssay AID1508600 (Functional Genomics Laboratory (NCATS/FGL), 2020) are z-score values, retold here.

Out of some 53,000 sequences screened, about 3,700 (7%) were called active. The sample as a whole holds a higher share of actives than the screen did. A number with no mark means an inactive call.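 The calls were made as follows: active = gene knockdowns whose robust z-score for IL-1 alpha signal is at least 2 or at most -2, so actives lie on both sides; inactive = the rest.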

The nature of this test: Components of the Cytosolic LPS Sensing Pathway: Gene Identification via Genome-wide siRNA Screen.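 Also: robust z of the log signal after scaling to non-targeting control siRNA wells of the plate.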 To be noted: RAW264.7 macrophages, IL-1a HTRF, actives lie on both sides, screened at 100 nM (by protocol), cells primed 5 h with Pam3CSK4 first. The method, boiled down: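 RAW264.7; siRNA 100 nM final, RNAiMAX, 48h 37 degrees C; Pam3CSK4 5 h; LipidA + TransIT-TKO 24 h; IL-1a HTRF; CellTiter-Glo viability; robust z vs negative-control median.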
In general terms: Time-resolved FRET reads energy transfer from a long-lived donor to a nearby acceptor.
GGAGAGAGGGAAAAAAGAATT against Sox4: the z-score was -0.317. Then UUCUGUGAUCAUGUCUUCUTT against Tuba1b, with -1.6; and GGUGUCCAGUUCAUCCAGGTT against Vxn, with 1.15. The result for CCAUCUUGGAGAUCCUGAUTT against Kat5 reads -2.46 (active); that for CCAUUGAACAGCAGAUUGGTT against Atp7a, 0.81. As to GGAAAGACCUCUUGAUAGGTT against Tbkbp1, the z-score was 0.113. The result for GGUUCAAAACUACACACACTT against Sp9 reads 0.512; that for GGCUGACUCGCUUUCACCATT against Efna2, 0.522. The result for GGGAUGCUGUCUUCUGUCATT against Prex1 reads -3.39 (active). On to GGAGAAGAGAUCCCUGAACTT against Neurod2, for which the z-score was -0.491. Turning to GGCAUGAAACCUCCAAAGCTT against 1520401A03Rik, the z-score was 0.643. Then GGAAAAACUGAAACAGUUUTT against Eif3a, with 1.06; and GCUUUUCACAUGAUGUGUUTT against Klrb1a, with -0.5. On to GGUAUGAUCAAUGACUUACTT against Serpine1, for which the z-score is -0.165.

On to AACCAGAGGUCCUAAAUACTT against Mmp28, for which the z-score is -0.948. The result for GCCUUAUGGUUUUGUAUUUTT against Nap1l1 reads -2.38 (active); that for GGGCUACCUCAGUUUAAACTT against Spic, 0.763. Then CCAAAUGACAGCUAUGGCCTT against Gtf2ird2, with -0.312. On to GGACACAAAUGACAUCAACTT against Sirpa, for which the z-score is 2.13 (active).

Take GGCAAGAUGAAUUAAAAUGTT against Gcfc2: the z-score is -0.964. The result for “GGAUUUAAUGGUAAAUCACTT against Relch” reads 0.034; that for CCAGAAUGGCGGGUAUUUGTT against Fbln5, 2.14 (active); that for CGAGAUGUACCUUGAUACUTT against Idh3a, 1.44. With CCCACCUAGGUUCAUCCCATT against Fat1, the z-score is -1.4. The result for GGCUGUCUUACAAUGUAAUTT against Gabrb2 reads -0.638; that for GGUGGUCAGGAAAUGAGUCTT against Lrch4, 2.09 (active).

For GGGAAACAUCUUCCUAUCCTT against Serpina12, the z-score is -0.958. The result for GGUGUUCAGACUACCCUCUTT against Serpina3m reads -1.16; that for GCAUUCAUCAGGGUUGAUUTT against Wdr20, -2.43 (active); that for GGAACUGAUCUGGAAGAAUTT against Sord, -0.392. For the sequence GGACUCCUCAUGCUGAAGATT against Cdh13, the z-score is 1.97.

For the sequence CCAUUCUCUUUACCUCAAUTT against Rdh12, the z-score was -0.161. Regarding GGGAUUGUGAAUUUCAUGUTT against Gca, the z-score was 1.3. The result for “AGUGCUCAUUAACUGUCGCTT against Snrpd2” reads -2.75 (active); that for CCGUAGUAGAGAAAUUACATT against Exoc6, 0.419. The result for GGAAAAUGUCCCACUUUUATT against Olfr70 reads -0.926. Then GCUUAAGGAUCCAUAAUGUTT against Musk, with 0.981; and GGAGCAGACUUUAAAAUGATT against Stau1, with -0.626; and “GGGCCACAUGUGUUCACUATT against Shisa5”, with -2.35 (active). Consider GGUACACUGGUAUACGUAUTT against Samd9l, for which the z-score was -1.45. The result for GGCAGAAUGGGCUUAUGUCTT against Trabd reads -2.54 (active); that for GCUGGCUUUGAUUUAUGGATT against Prkar1a, 5.06 (active). Then GCUAAUCCCAUCUCGUCCUTT against 3110009E18Rik, with 1.15. Then GGUGAAGACAGAAUUUCCGTT against 1700128F08Rik, with -1.01; and CCUGUCUGUUUGAGGACGUTT against Adora2a, with -0.701; and GGAUCGAGUUUGGUGUAGATT against Usp10, with -1.39. In the case of GGAAUUUAGAAAAUGUGACTT against Vmn1r227, the z-score is -2.67 (active). Then CCCAUAACAUUGGUGAUUATT against Vmn1r235, with -0.205.

Regarding CGAUGACAUCAGGAUUGUUTT against Adgrg7, the z-score was -0.124. Then GGUUGAAUCCUAAGAAUGUTT against Edc3, with 0.39; and CCAAUAAAAGUUGAGAGCUTT against Krt18, with -0.272; and GGAUUCACUGUUUUAUUCUTT against Fap, with 0.282. GGUUUUGCCUCCCAUAGUATT against Ssty1: the z-score was 0.112. With GGCGAGCAUCGCUAUUGACTT against Zcrb1, the z-score was 0.734. Turning to GGAUCUCAUACAGAAUCCGTT against Haus4, the z-score is 0.216. The result for GGACAGCUUGUAAAUUGCCTT against Mup21 reads -2.05 (active); that for CCUUCAAGUACUUUCUCCGTT against Dcakd, 1.22. On to GGUGCUGAUGAAGUUCAUGTT against Ap1b1, for which the z-score was 1.47. Then GCAUGAAUUCAAAUUGCCATT against Adgrl4, with -0.981; and GGAACUGGGUUCAUCCACATT against Snrpb2, with -2.02 (active).

For GGACAACAAGAUCAGGACCTT against Akap4, the z-score was 0.535. In the case of GGAAAAAGCCAAGCUCAUCTT against Syt3, the z-score is -1.5. The result for GUCACUGAUACUCAAUAAATT against Vmn1r172 reads -1.45; that for GGAGUUCACUGUGCUGAUGTT against Ppbp, -0.536; that for CCAUUCUCAGGCAAAUACUTT against Pid1, 2.11 (active). The result for GGCCAGGAGAAGAUUGAACTT against Ccdc42 reads 0.00447. In the case of GCUUAAUGCCUUGAAACGATT against Tsg101, the z-score is 1.9. Turning to GCUCUCCUUGAUCGAGAGATT against Spryd7, the z-score was -2.65 (active). Consider GGACUAUGCAGUUUUAUUGTT against Chrac1, for which the z-score is -0.201.

As for GCAUGGAGAUUCUGUGCGGTT against Trim45, the z-score is -1.13.

Turning to GGACGCGGGAAAAAUGUUCTT against Hnrnpab, the z-score was 1.37. The result for GGCAAUCAUUGGACUAUACTT against Nckap1 reads -2.81 (active); that for GGAAAUGCCAUUUGAUUUGTT against Rfpl4, 0.599. On to GGAUGUGUUACUUACCAAATT against Map4, for which the z-score is 0.607. Then CCCUAUAAAGAGAAAUUGGTT against Zfp663, with -0.166; and GGAUCCCAGUUCUGGGUAATT against Dok1, with -0.0628. Take GGCAAGAAAGAAAGGCCAATT against Rps23: the z-score was 0.00872. Then GGAAUCUGUCAUGUGAAUATT against Slc1a5, with -0.0766; and GGUGGAUGGAUCACUGAGUTT against B230325K18Rik, with -0.347. The result for GGCAAGUGCCCAAGUUUGUTT against Ifi35 reads 1.08. Consider CCGUUUUGAACCAUAAAAATT against Zfp7, for which the z-score is -0.873.

Regarding CCAAUUUCCUUUCAGACUGTT against Cxxc4, the z-score is -1.2. The result for GGCAGAGCUAGAUCAAAUUTT against Retreg1 reads 3.58 (active). With GGCACAUUGUGGUGUCUUGTT against Pycr1, the z-score was -3e-05. Then GCAGGAGGUUUAUACAGCCTT against Spata5, with -0.969; and GCACAAUUAUGAGAGUGCATT against Grin1, with -0.91; and GGACAAAGAGGAAUGGAUATT against Tank, with -1.19. The result for GCCAGUGUUAUCCAGGACUTT against Cggbp1 reads 1.35; that for GGACCAGAAACCGUGAUAATT against Immp2l, 3.96 (active); that for CCCAAUGUUUCUAAUCAUGTT against Arhgap12, 0.306. The result for CCUUACCACAUCCUUGUCGTT against Fcf1 reads -1.33; that for GCACUAGCUAAUAAUGCAATT against Oxsm, -1.54; that for GGACUCUUCAGCUUCCAGUTT against Uts2, -0.0543.

Consider GGAAGAAAUGCAGGUGUGGTT against Gab3, for which the z-score is -2.15 (active). For the sequence GCAAGUUAACCAGACCCAATT against Mro, the z-score is 0.709. Then GGUGACACAGUACAAGAAGTT against Rpl36a, with 0.318; and GGAGGCUAUCAGAAGCAUCTT against C130021I20Rik, with 0.762. The result for CCAAUGAUUUCCUGCUAAATT against Lst1 reads 3.21 (active). As for GGUCAUCCGAGAUUUCACCTT against Elavl3, the z-score was -0.944. Then “GGAAAGAGAAAAACAACCATT against Cngb3”, with -0.522; and GGACAACCACUUUAAGCUUTT against Tars2, with 1.04. Then GGAUAACAGUAAAUGGCUUTT against Zkscan8, with 0.152; and CCUAAAAAGAGGAAAAGGGTT against Psg29, with -0.254. The result for GGACAGCAGUUUUUACUAGTT against Mllt10 reads 0.907; that for GGUUUUACUGUAGACCUUUTT against Hnrnpa1, 0.542. For the sequence GGCCAUGAAUCUUGUUGGGTT against Scg5, the z-score was -0.684. Then CUUUUGUAAAGCCUUCCACTT against Zfp708, with -0.259.
